# Rows were chosen to be rich in hits. Some 4.3% of all compounds tested hit in one or more screens of this group.
# ADAM10 inh – inhibits human ADAM10; O14672; recombinant ADAM10, EDANS/DABCYL FRET peptide cleavage, 3 h; inhibition, % at 7 µM; actives 0.62% (n = 370,000);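 active = inhibition above a per-campaign cutoff equal to the mean of compounds falling between control-based bounds plus 3 SD, cut at about 20% in these data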;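 note: 0% = DMSO wells while the 100% control is not disclosed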
# ADAM17 inh – ADAM17 inhibition, QFRET primary screen; P78536; recombinant ADAM17, EDANS/DABCYL FRET peptide cleavage; inhibition, % at 6.95 µM; actives 0.83% (n = 370,000);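 active = inhibition above the mean of compounds lying between control limits plus 3 SD, set per campaign, cut at about 8.5% in these data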;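 note: 0% = DMSO-only wells as the low control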
# sPLA2-III inh – Inhibits HGIII-sPLA2 liposome hydrolysis, primary screen; QFRET BODIPY PC-A2 liposome hydrolysis, fluorescence; inhibition, % at 12.2 µM; actives 0.56% (n = 370,000); AID 743126; Q9NZ20;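 active = inhibition above mean plus 3 SD of compounds lying within the high and low control bounds, cut at about 19% in these data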;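 note: 0% = median of test compound wells and 100% = no enzyme DMSO wells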
# NR3A LBD binder – modulates the human NR3A ligand-binding domain | Tm shift relative to glycine control, % at 25 µM | NR3A LBD differential scanning fluorimetry, Tm shift; 0% = protein alone, 100% = glycine-bound protein | actives 2.5% (n = 340,000);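 active = melting temperature shift of at least 10% of the positive control shift, at one fixed dose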
# FAS TE block – FAS thioesterase (human) inhibition; P49327; recombinant FAS-TE, OMFH fluorogenic substrate, fluorescence endpoint; inhibition, % at 15 µM; actives 0.67% (n = 360,000); AID 602261;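 active = compounds whose normalised, plate-corrected inhibition of enzyme fluorescence in the single-dose primary screen is 50% or more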;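 note: 0% = DMSO with enzyme and 100% = substrate without enzyme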
# ADAM10 confirm – human ADAM10 inhibition, confirmation. shares compounds with ADAM10 inh. ADAM10 QFRET peptide cleavage, EDANS fluorescence. inhibition, % at 6.95 µM. actives 1% (n = 2,100);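 active = inhibition above about 20% chosen separately for each screening run, limit read from the data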;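 note: 0% = DMSO wells and 100% = marimastat wells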
# ADAM17 counter – ADAM17 inhibition, counter-screen for ADAM10 exosite hits; shares compounds with ADAM10 inh; ADAM17 QFRET peptide cleavage, EDANS fluorescence; inhibition, % at 6.95 µM; actives 0.5% (n = 2,100);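 active = mean triplicate inhibition above the solvent-only control wells' mean plus 3 SD, cut at about 12% in these data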;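 note: 0% = DMSO wells and 100% = marimastat wells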
# * marks the source's active call; other numbers are inactive results; . = not tested or not shown.
SMILES,ADAM10 inh,ADAM17 inh,sPLA2-III inh,NR3A LBD binder,FAS TE block,ADAM10 confirm,ADAM17 counter
O=S1(=O)c2c(F)cccc2O[C@@H](COCc2ccccc2)CN1CCc1ccc(F)cc1,21*,9,-13,-2,24,5,1
C[C@@H]1CN([C@@H](C)CO)C(=O)CCCn2cc(nn2)CO[C@H]1CN(C)C(=O)Nc1ccccc1F,-15,-2,11,.,.,.,.
O=C(OCC#CCSc1nnc(-c2cccc3ccccc23)o1)c1ccncc1,-17,-4,-19,.,.,.,.
COC(=O)[C@H]1C[C@@]2(N3CCCC3)c3ccccc3N[C@H]2N1S(C)(=O)=O,-7,-2,0,.,.,.,.
Cc1cccc(Cn2cc(COC(=O)N3CCCC3)nn2)c1,-8,-3,5,.,.,.,.
Cn1c(N=Nc2ccccc2)nc2ccccc21,22*,8,0,-2,-11,2,0
CC(NC(=O)c1cccs1)C(S)c1ccccc1 (configuration not stated),34*,15*,0,1,-7,7,2
C/C(N)=C(/C#N)C(=O)CSc1nn(-c2ccc(Cl)cc2)c(=S)s1,24*,8,-30,13*,28,4,1
C/C(=N\NC(=O)Cc1cccs1)c1ccco1,-1,1,-2,.,.,.,.
COc1ccc(NC(=S)NC(NC(=O)/C=C/c2ccccc2)C(Cl)(Cl)Cl)cc1 (configuration not stated),-1,-2,-12,5,-3,.,.
CCOc1ccc(-c2nc(CSCC(=O)NC3CCC3)c(C)o2)cc1,-9,-4,-2,.,.,.,.
CCOc1ccc(-c2cccc(NS(=O)(=O)c3ccccc3[N+](=O)[O-])c2)nn1,1,-3,-13,1,11,.,.
CCN(CC)S(=O)(=O)c1cccc(NC(=O)C2SC(=Nc3ccc(C)cc3C)C(C(=O)NC(C)COC)=C2N)c1 (configuration not stated),20*,7,-22,3,24,9,4
Cc1ccc(C(=S)NCS(=O)(=O)c2ccc(C)cc2)cc1,26*,7,19,1,4,21*,7
CCc1nnc(NC(=O)c2ccc(S(=O)(=O)N3CCCC(C)C3)cc2)s1 (configuration not stated),-2,4,6,1,-1,.,.
Nc1cc([N+](=O)[O-])cc2oc(-c3ccccc3)cc12,25*,5,11,6,18,2,2
Cc1ccccc1CN1CCCCC(NC(=O)Nc2ccccc2-c2ccccc2)C1=O (configuration not stated),9,0,4,.,.,.,.
O=C(CSc1nnc(-c2cccnc2)n1-c1ccccc1)Nc1ccc(OCc2ccccc2)cc1,7,4,-32,.,.,.,.
O=C(COc1ccc(-c2nnco2)cc1)Nc1c(F)cccc1F,84*,0,-2,14*,-3,-1,0
COc1ccc(COC[C@H](C)N2C[C@@H](C)[C@H](CN(C)S(=O)(=O)c3ccc(F)cc3)OCCCC[C@H](C)Oc3ccc(NC(=O)Nc4ccccc4)cc3C2=O)cc1,13,3,-3,.,.,.,.
O=C(Nc1ccc(F)cc1F)C1CCCN1S(=O)(=O)c1cccnc1 (configuration not stated),-12,-2,16,.,.,.,.
COc1ccc(NC(=O)N2CCC(c3nc4ccc(Cl)cc4[nH]3)CC2)cc1OC,-7,5,-2,.,.,.,.
Cn1[nH]c(=O)c2ccccc2c1=O,-12,-7,3,1,-4,.,.
Cc1ccc(-c2n[nH]c(=S)n2/N=C/C=C\c2ccccc2[N+](=O)[O-])cc1,29*,8,6,-8,-6,1,0
CCCCN(C(=O)c1ccccc1Br)C(c1ccc(OC)cc1)c1nc2ccccc2[nH]1 (configuration not stated),21*,7,-7,.,13,3,1
SMILES,ADAM10 inh,ADAM17 inh,sPLA2-III inh,NR3A LBD binder,FAS TE block,ADAM10 confirm,ADAM17 counter
O=S(=O)(c1cccc2cccnc12)N1CCC(c2cn3ccccc3n2)CC1,-37,-8,-4,.,.,.,.
Cc1ccc(C(=O)NNC(=S)NC(=O)c2ccccc2)cc1,24*,5,35*,-4,-5,1,1
COc1ccc(-c2cn[nH]c2-c2ccc(OCc3ccccc3)cc2O)cc1,20*,7,-32,12*,-4,14,5
CCc1c(C#N)c(SCCC(=O)Nc2cccc(OC)c2)nc2c1C(=O)CC(C)(C)C2,22*,7,-23,1,24,8,1
c1ccc(-c2nnc(-c3ccccc3)nn2)cc1,1,0,7,-4,-2,.,.
Cc1ccc(Cn2cc(COC(=O)NCCc3c[nH]c4ccccc34)nn2)cc1,2,-3,-79,.,.,.,.
CC(C)COP(=O)(OCC(C)C)C(Nc1ccccc1)c1ccc2c(c1)OCO2 (configuration not stated),5,-1,-9,5,18,.,.
CN(C)S(=O)(=O)c1ccc(N2CCCC2)c(C(=O)OCC(=O)NC2CCCCC2)c1,3,-3,-7,0,6,.,.
O=C(NCCc1nc2ccccc2[nH]1)/C(=C/c1ccc2c(c1)OCO2)NC(=O)c1ccc(Cl)cc1Cl,22*,3,-42,1,36,32*,6
C#CCN(C[C@H]1[C@H](OC(=O)NCc2ccco2)[C@H](OC(=O)NCc2ccco2)C[C@H]2C(=O)N(c3ccccc3)C(=O)[C@@H]12)S(=O)(=O)c1ccc(C)cc1,21*,8,-16,.,29,8,2
CCCNC(=O)c1ccc2c(=O)c(O)c(-c3ccc(F)cc3)[nH]c2c1,.,.,.,-1,-7,.,.
COc1ccccc1C(=O)NC(=S)Nc1cccc2cc(O)ccc12,25*,6,-38,9,14,9,3
O=C(Nc1cccc(NC(=O)c2ccco2)c1)c1ccccc1,6,1,3,-3,-1,.,.
C[C@H]1[C@H](c2ccccc2)Oc2cccc(N3CCCC3)c2S(=O)(=O)N1Cc1cccc(F)c1,-5,-3,-1,.,.,.,.
CC(C)CCNC(=O)C(c1ccc(O)cc1)N(Cc1cccs1)C(=O)C1COc2ccccc2O1 (configuration not stated),22*,8,-30,-3,15,6,2
CCOc1cc(S(=O)(=O)Nc2ccc(CC)cc2)ccc1Cl,25*,6,-32,13*,40,4,1
Cc1ccc(NC(=O)c2ccc(CSc3nccc(C)n3)cc2)cc1,22*,-2,-13,-4,15,3,0
